# According to PubChem BioAssay AID602449 (Sanford-Burnham Center for Chemical Genomics, 2012):
# The campaign covered roughly 360,000 compounds. About 5,000 (1.4%) were called active.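 How the source made its calls: active means inhibition of 50% or more, scaled per plate between neutral and stimulator controls; inactive means the rest.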 The entries come from a sample that favours actives as a whole.
# Assay: mitochondrial permeability transition pore inhibitors, primary screen, biochemical, isolated mouse mitochondria, absorbance (AID 602449);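 further: 0% = DMSO wells given calcium and 100% = 1 mM EGTA wells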
# Conditions: Ca2+ swelling absorbance, 30 min, at 10 µM, active compounds read high
row,SMILES,inhibition
1,Cc1c(C(=O)O)nnn1-c1nonc1N,-1.7% (inactive)
2,Cc1ccc(S(=O)(=O)Nc2ccc3ncccc3c2)cc1,85% (active)
3,CCN(CC)S(=O)(=O)c1ccc(N2CCCC2)c(NS(=O)(=O)c2cccs2)c1,-2.4% (inactive)
4,c1ccc(C(=NNc2nc3ccccc3s2)c2ccccn2)cc1,0.3% (inactive)
5,CN(CCc1ccccc1)C(=O)c1cccc(NC(=O)Cc2cccc(NC(=O)C3CCCN(C(=O)CCc4ccccc4)C3)c2)c1 (configuration not stated),-0.3% (inactive)
6,O=C(CN(C(=O)CCC(=O)Nc1nccs1)c1ccc(F)cc1)NCc1ccc2c(c1)OCO2,-0.8% (inactive)
7,S=C(NCc1ccc(Cl)cc1)NC12CC3CC(CC(C3)C1)C2,96.8% (active)
8,CCCN=C1NC(=O)C(CC(=O)NCCc2ccc(OC)c(OC)c2)S1 (configuration not stated),-0.3% (inactive)
9,CCCCc1ccc(NC(=O)NCc2cccnc2)cc1,-0.3% (inactive)
10,CC(=N\NC(=O)c1cc(Br)ccc1O)/C(=N/O)C(=O)Nc1ccccc1,76.8% (active)
11,O=C(NC(Cc1c[nH]c2ccccc12)C(=O)O)/C(=C/c1ccco1)NC(=O)c1ccccc1 (configuration not stated),-1% (inactive)
12,COCCn1c(SCC(=O)Nc2cc(OC)ccc2OC)nc2c(c1=O)SC(C)C2 (configuration not stated),1.2% (inactive)
13,O=C(CSc1nc(-c2ccccc2)cs1)Nc1cccc([N+](=O)[O-])c1,93% (active)
14,CC(C)c1ccc(C=NNc2ccc([N+](=O)[O-])cn2)cc1,7% (inactive)
15,CCCN(CCC)c1c([N+](=O)[O-])c(=O)oc2ccccc12,-6.7% (inactive)
16,CCCCCc1c(Cc2ccccc2)ncn1CCc1ccccc1OC,85.6% (active)
17,O=C(OCC(=O)N1CCCCCC1)c1cccc(Cl)c1Cl,3.6% (inactive)
18,CC(C)(C)C(=O)NC(NC(=S)Nc1ccc(S(N)(=O)=O)cc1)C(Cl)(Cl)Cl (configuration not stated),-2.5% (inactive)
19,Cc1ccc(CNC(=O)[C@@H](NC(=O)Cc2ccccc2)C(C)C)cc1,0.5% (inactive)
20,Cc1ccc(S(=O)(=O)N2CCOCC2)cc1NC(=O)COC(=O)c1cnccn1,-1% (inactive)
21,Cc1ccoc1C(=O)Nc1cccc(Oc2ccccc2)c1,-0.1% (inactive)
22,O=[N+]([O-])c1ccc(N=NNc2ccc([N+](=O)[O-])cc2)cc1,21.4% (inactive)
23,COc1ccc(C(=O)OCC(=O)Nc2cccc(C(C)=O)c2)cc1OC,-2% (inactive)
24,CCOC(=O)c1cc(NC(=O)c2cccnc2)ccn1,-0.2% (inactive)
25,C[C@H](CO)N1C[C@H](C)[C@@H](CN(C)C(=O)NC2CCCCC2)Oc2ccc(NC(=O)c3ccncc3)cc2C1=O,-0.8% (inactive)

row,SMILES,inhibition
1,Cn1nccc1C(=O)NC1CCCc2c1cnn2-c1ccc(F)cc1F (configuration not stated),89.9% (active)
2,CC(C)c1nc2oc3c(N4CCN(C)CC4)ncnc3c2c2c1CCC2,-0.5% (inactive)
3,O=C(Nc1cccc(C(F)(F)F)c1)c1ccc(N2CCNCC2)c([N+](=O)[O-])c1,69.8% (active)
4,CC(C)C[C@H]1CN([C@@H](CC(C)C)CN2CCC[C@@H]2CN2C(=O)C(=O)NC[C@@H]2Cc2ccccc2)C(=O)C(=O)N1CCc1ccccc1,1.7% (inactive)
5,CCc1nc2c(=O)[nH]cnc2o1,-1.8% (inactive)
6,COCCOCCn1cnc2ccccc21,-0.6% (inactive)
7,Cc1ccc(NC(=O)COc2ccc(-n3ccnc3)cc2)cc1Cl,83.4% (active)
8,O=C(CN1CCCCCC1)Nc1ccc(S(=O)(=O)N2CCCCC2)cc1,0.7% (inactive)
9,CCN(CC(=O)Nc1ccccc1OC)C(=O)CC1CC2CCC1C2 (configuration not stated),0.6% (inactive)
10,CC(=O)Nc1cc(-c2ccccc2N(C)C)cn2c(-c3ccc(F)c(Cl)c3)cnc12,0.4% (inactive)
11,COc1ccc(C(=O)NC2CC(C)(C)Cc3c2cnn3-c2ccccc2C)o1 (configuration not stated),-1.2% (inactive)
12,CCC(C(=O)NCc1ccccc1)n1c(Cc2cc(F)cc(F)c2)nc2ccccc21 (configuration not stated),2.2% (inactive)
13,COc1ccc(NC(=O)NCCN2CCN(c3ccc(C)cc3)CC2)c(Cl)c1,0.3% (inactive)
14,O=C(O)c1cc2c(cc1NC(=O)c1c(F)cccc1Cl)OCCCO2,-1.5% (inactive)
15,CCCC1CC(C)(C(=O)Cn2[nH]c(=O)ccc2=O)OC1=O (configuration not stated),-1.2% (inactive)
16,CC12CN3CCN(CC(C3)/C1=N\NC(=O)c1ccccc1N)C2,2.6% (inactive)
17,Cc1ccc(Nc2nc(CSc3nnc(-c4ccncc4)n3-c3ccccc3C)cs2)cc1,2.2% (inactive)
18,COc1ccc(N2CCN(C(=O)[C@@H](NC(=O)c3cc(OC)cc(OC)c3)C(C)C)CC2)cc1,0.3% (inactive)
19,CCCCNC(=O)CSc1nc2ccc(NC(=O)CSc3nnc(COc4ccccc4C)n3C)cc2s1,4.8% (inactive)
20,S=C(Nc1ccc(Br)cc1)NC1CCN(Cc2ccccc2)CC1,3.1% (inactive)
21,O=C(Nc1nnc(C2COc3ccccc3O2)o1)c1ccc(F)cc1 (configuration not stated),-3% (inactive)
22,COc1ccc(S(=O)(=O)N2CCOCC2)cc1NC(=O)Cc1c(F)cccc1Cl,-0.8% (inactive)
23,CCOC(=O)c1c(NC(=O)Cn2nc(C(F)(F)F)cc2C)sc2c1CCC2,4% (inactive)
24,CC1CCC(NC(=O)CN(C)S(=O)(=O)c2ccc3c(c2)c(=O)n(C)c(=O)n3C)CC1 (configuration not stated),-2.1% (inactive)
25,COc1ccc(NC(=O)C(=O)NCC(c2ccco2)N2CCc3ccccc3C2)cc1 (configuration not stated),0.5% (inactive)

row,SMILES,inhibition
1,Cc1ccc(OS(=O)Nc2cccc3nccnc23)cc1 (configuration not stated),-0.1% (inactive)
2,CCc1cc(=O)oc2cc(C)cc(OC(C)C(=O)O)c12 (configuration not stated),1.3% (inactive)
3,Cc1ccc(-n2cc(CN(C)Cc3nccn3C)c(-c3cccc(C)c3)n2)cc1,0.5% (inactive)
4,O=C(NC(Nc1nc2ccc([N+](=O)[O-])cc2s1)(C(F)(F)F)C(F)(F)F)c1ccccc1,93.7% (active)
5,COc1ccc(CNc2ncnc3ccccc23)cc1,70.5% (active)
6,COc1cc(CC(=O)Nc2nc(-c3ccc(F)c(F)c3)cs2)cc(OC)c1OC,105% (active)
7,O=C(CN1C(=O)CC(c2ccccc2)=Nc2ccccc21)NC1CCCCC1,-0.4% (inactive)
8,CCCN(CC1COc2ccccc2O1)C(=S)Nc1ccc(C)cc1 (configuration not stated),2.3% (inactive)
9,O=C(Cc1ccccc1)N1CCN(S(=O)(=O)c2ccc([N+](=O)[O-])cc2)CC1,-3.8% (inactive)
10,O=C(COc1ccccc1Cl)N1N=C(c2cccs2)CC1c1ccco1 (configuration not stated),-0.8% (inactive)
11,CC(C)C(=O)N1c2ccccc2NC2=C(C(=O)CCC2)C1c1ccc(N(C)C)cc1 (configuration not stated),0.8% (inactive)
12,CC(=O)NC(CC(=O)Nc1ccc(S(=O)(=O)N2CCOCC2)cc1)c1ccccc1 (configuration not stated),-1.9% (inactive)
13,O=C(/C=C/c1ccc(F)cc1)Nc1cccc(S(=O)(=O)Nc2cccc(C(F)(F)F)c2)c1,92.8% (active)
14,Cc1nn(C)cc1CNC(=O)Nc1ccc(Cl)cc1,92.2% (active)
15,COc1cccc(C(O)c2ncc(-c3ccc4ccccc4c3)[nH]2)c1 (configuration not stated),-0.1% (inactive)
16,O=C(O)CSC(NC(=O)c1cccnc1)(C(F)(F)F)C(F)(F)F,-1.1% (inactive)
17,Cc1occc1-c1nnc(SCC(=O)NC2(C#N)CCCC2)n1C,-0.8% (inactive)
18,COc1ccc(CCC(C)N2CCc3ccccc3C2)cc1 (configuration not stated),-0.5% (inactive)
19,c1ccc2c(c1)CSc1sccc1C2=C1CCNCC1,94.3% (active)
20,CCCN1C2=C(C(=O)CCC2)C(c2ccc(O)c(Br)c2)C2=C1CCCC2=O,0.7% (inactive)
21,CCN(CC(=O)Nc1c(F)cccc1F)C(=O)c1cnc(C)cn1,1.7% (inactive)
22,CCC(C)[C@H]1COCCS(=O)(=O)N1Cc1ccc(C)cc1 (some centres not stated),-0.2% (inactive)
23,O=S(=O)(NCCCc1ccccc1)c1ccc(Br)cc1,13.4% (inactive)
24,CCOC(=O)c1cnc(Nc2nc3ccccc3o2)nc1CSC(=S)N1CCCCC1,1.4% (inactive)
25,COc1ccc(OCC(O)CNC(=O)Nc2ccc(Cl)cc2)cc1 (configuration not stated),6.8% (inactive)

row,SMILES,inhibition
1,Cc1c(C(=O)NCCN2C(=O)S/C(=C\c3cccs3)C2=O)cccc1[N+](=O)[O-],1.1% (inactive)
2,CN(c1ccccc1)S(=O)(=O)c1cccc(NC(=O)Cc2ccc(Cl)cc2)c1,61.7% (active)
3,CCn1c(CNC(=O)c2cc(OC)c(OC)c(OC)c2)cc2cc(C)ccc21,68.8% (active)
4,CCO[C@H]1OC(C(=O)O)=C[C@@H](C2CCCCC2)[C@@H]1CCCO,-1.5% (inactive)
5,CC[C@@H](C)[C@@H]1CN([C@@H](C)CN2CCC[C@H]2CN2C(N)=NC[C@H]2C(C)C)C(=N)N1CCc1ccc(Cl)c(Cl)c1,-0.6% (inactive)
6,COCCNC(=S)N1CCC(NC(=O)C23CC4CC(CC(C4)C2)C3)CC1,-2.3% (inactive)
7,COc1ccc(OCCCC(=O)Nc2nnc(C3CCCO3)s2)cc1 (configuration not stated),1.4% (inactive)
8,CCN=c1sc(C(=O)Nc2ccccc2)c(C)n1CC,4.6% (inactive)
9,O=C(NC1(C(F)(F)F)NC(=O)N(Cc2cccnc2)C1=O)c1ccccc1Cl (configuration not stated),1% (inactive)
10,O=C1CCN(Cc2ccc([N+](=O)[O-])cc2)CCN1[C@H](CO)Cc1ccccc1,-0.2% (inactive)
11,CC1=C(C)CC(C(=O)NC(C)CCc2ccccc2)C(C(=O)O)C1 (configuration not stated),-1.3% (inactive)
12,O=C(CCN1C(=O)C2CCCCC2C1=O)Nc1ccc(OC(F)F)cc1 (configuration not stated),-2% (inactive)
13,COC(=O)c1sccc1NS(=O)(=O)c1ccc(F)cc1F,1.6% (inactive)
14,Cc1ccc(C(=O)Nc2nnc(C3=COCCO3)o2)cc1C,-0.8% (inactive)
15,CC(C)(C)c1ccc(S(=O)(=O)N2CCN(C(=O)c3ccc4c(c3)C(=O)N(Cc3ccncc3)C4=O)CC2)cc1,32.6% (inactive)
16,O=C(Cn1nc(CNc2ccc(Cl)cc2)[n+]2c1CCCCC2)c1ccc(Cl)cc1,29.5% (inactive)
17,O=C(NCCCN1CCN(c2ccc(F)cc2)CC1)Nc1ccc([N+](=O)[O-])cc1,90.9% (active)
18,Cc1ccc(CC(=O)Nc2ccc(S(=O)(=O)N3CCOCC3)cc2)cc1C,1% (inactive)
19,Cc1c(NC(=O)CCCOc2ccccc2)cccc1[N+](=O)[O-],0.1% (inactive)
20,O=C(c1ccc(F)cc1)c1c[nH]c(C(=O)NCc2cccnc2)c1,0.8% (inactive)
21,C=CC[n+]1c(-c2ccc(C)cc2)csc1NNC(=O)Nc1ccccc1,86.7% (active)
22,COC(=O)c1cccc(-n2[nH]nnc2=S)c1,0.4% (inactive)
